IL1B secr inh = inhibitors of inflammasome signaling (IL-1 beta secretion). 4.7% of 360,000 active. THP-1 LPS/ATP IL-1B secretion, AlphaLISA, 16 h; hits give low values. AID 743279. activity change, % at 57.5 µM; in the data active = activity change below about -50%; inconclusive = mostly about -30% to -49%
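THP-1 cells pretreated 1 hr with compounds (up to 57.5 uM final), then stimulated with LPS (250 ng/mL final) plus ATP (1.25 mM final); secreted IL-1B measured by AlphaLISA after 16 hr, decreased signal indicating inhibition.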
TDP1 cell noCPT = qHTS for Inhibitors of human tyrosyl-DNA phosphodiesterase 1 (TDP1): qHTS in cells in absence of CPT. Potency, µM (doses to about 46.2 µM), hits mostly inhibitors. AID 686978, 2013. 15% of 420,000 active. DT40 Tdp1-/- hTDP1 cells, no CPT, ATP luminescence, 48 h; also: nearly all actives have a fitted effect of over 55% in size
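Camptothecin absent (DMSO only). Human TDP1-complemented DT40 knockout cells, 400 cells/well, 37 °C for minimum 48 hr; ATP measured via CellTiter-Glo, 30 min dark incubation, luminescence.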
HT1080NT lethal = kills 2HG-producing HT-1080-NT fibrosarcoma cells; 1.6% of 360,000 active; Potency, µM (doses to about 46.1 µM), actives largely listed as cytotoxic; HT-1080-NT fibrosarcoma viability, CellTiter-Glo ATP luminescence, 48 h;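 also: NT is the 2HG producing partner of a matched IDH1 knockdown line; nearly all actives have a fitted effect of over 55% in size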
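Read-out is CellTiter-Glo luminescence after 10 minutes at room temperature, following 48 hours' compound treatment of HT-1080-NT cells (750 cells/well, RPMI, 5% FBS, 37 degrees C).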
HT1080 IDH1KD tx = HT-1080 IDH1 knockdown cell toxicity (counter line); HT-1080 IDH1 knockdown viability, ATP luminescence, 48 h; Potency, µM (titrated, usually from 46.1 µM), most hits filed as cytotoxic; 2% of 360,000 active; AID 686971
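After a 2 h attachment period, IDH1KD HT-1080 cells took pin-transferred compound for 48 h at 37 °C; ATP-based luminescence after 10 min room-temperature reagent incubation reported viability.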
TDP1 cell CPT = growth inhibition of DT40 Tdp1-/-;hTDP1 cells with camptothecin (screen for TDP1 inhibitors) | Potency, µM (doses to about 46.2 µM), most hits filed as inhibitors | AID 686979 | chicken DT40 Tdp1-/-;hTDP1 cells + 20 nM CPT, ATP luminescence, 48 h | 12% of 420,000 active; also: nearly all actives have a fitted effect of over 55% in size
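Chicken DT40 Tdp1-/- cells stably complemented with human TDP1 were seeded at 400 cells/well in medium containing 20 nM camptothecin, exposed to pin-transferred compounds, and grown at 37 °C for at least 48 hr. Viability was read as ATP luminescence.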
Large screens that a line does not name were inactive. Compounds with a hit are over-represented: about 19% of the library has one in this group of screens. Unless noted, calls follow the shape of the dose curve; as a rule, active = well fitted curve in the direction sought with a large enough effect; inconclusive = small, poorly fitted or top-dose-only effect, or another doubt; inactive = no such curve, though single readings can be large; an effect the other way counts as inactive or inconclusive.

COc1cc2cc(CN(CCc3ccccc3C)C(=S)NCCCN(C)C)c(=O)[nH]c2cc1OC	TDP1 cell noCPT 16µM, TDP1 cell CPT inconclusive
C=CCSc1nnnn1-c1ccc(OC)cc1	none
O=C(COC(=O)C1CC1)Nc1nc(-c2ccc(F)c(F)c2)cs1	TDP1 cell noCPT 10.3µM, TDP1 cell CPT 20.6µM
COc1ccccc1N(CC(=O)Nc1ccc(S(=O)(=O)N2CCCCC2)cc1)S(C)(=O)=O	TDP1 cell noCPT 18.4µM, TDP1 cell CPT inconclusive
Cc1nn(Cc2ccccc2Cl)c(C)c1NC(=O)C1C2CCC(O2)C1C(=O)O (stereo not drawn)	TDP1 cell noCPT inconclusive
O=C(c1ccc2c(=O)n(Cc3ccc4c(c3)OCO4)c(=O)[nH]c2c1)N1CCN(c2ccccc2)CC1	none
Cc1ccccc1CNC(=O)c1ccccc1SCC(=O)NCc1ccco1	TDP1 cell noCPT inconclusive, TDP1 cell CPT inconclusive
O=C(NOC[C@H](O)CO)c1ccc(F)c(F)c1Nc1ccc(I)cc1F	none (no result: IL1B secr inh, HT1080NT lethal, HT1080 IDH1KD tx)
CC(NC(=O)c1cc2ccccc2oc1=O)c1ccccc1 (stereo not drawn)	none
C/C=C/c1ccc2c(c1)O[C@H](CN(C)C(=O)NC1CCCC1)[C@H](C)CN([C@H](C)CO)S2(=O)=O	TDP1 cell noCPT 21µM, TDP1 cell CPT 18µM
CCN(CC)CCOC(c1ccccc1)c1ccc(C)cc1 (stereo not drawn)	IL1B secr inh inconclusive, TDP1 cell noCPT inconclusive, TDP1 cell CPT inconclusive
CCCc1cc(-c2ccc(O)c(OCC)c2)c(C#N)c(N)n1	TDP1 cell noCPT inconclusive, HT1080 IDH1KD tx inconclusive
C/C(=N\NC(=O)C1CC1)c1ccc(OC(F)F)cc1OC(F)F	TDP1 cell noCPT inconclusive
COc1ccc(/C=C2\C(=O)N(Cc3ccc(F)cc3)CC(=O)N2Cc2ccccc2)cc1	TDP1 cell noCPT 25.9µM, TDP1 cell CPT 23.1µM
CCOc1ccc(/C=C2\SC(=S)N(CCC(=O)N(CCO)c3ccccc3)C2=O)cc1	IL1B secr inh -80.6, TDP1 cell noCPT inconclusive, HT1080NT lethal inconclusive, HT1080 IDH1KD tx inconclusive, TDP1 cell CPT inconclusive
COc1ccc2sc(-c3ccc(SC)cc3)c(C#CC(C)(C)O)c2c1	TDP1 cell noCPT inconclusive, HT1080NT lethal inconclusive, HT1080 IDH1KD tx inconclusive, TDP1 cell CPT inconclusive
Cc1ccc(C)c(NC(=O)c2cc(S(=O)(=O)NCCC3=CCCCC3)ccc2F)c1	TDP1 cell noCPT 21µM, TDP1 cell CPT inconclusive (no result: IL1B secr inh, HT1080NT lethal, HT1080 IDH1KD tx)
COc1cccc(NC(=O)CN(C)C(=O)c2ccc3c(c2)S(=O)(=O)N=C2CCCCCN23)c1	none
O=S(=O)(Nc1ccc(NS(=O)(=O)c2ccccc2)cc1)c1ccccc1	TDP1 cell noCPT inconclusive
CCSc1nnc(-c2ccc(C)cc2)c2ccccc12	TDP1 cell noCPT 16µM, TDP1 cell CPT inconclusive
CC(C)CN1CCC(=O)N([C@H](COc2ccccc2)Cc2ccccc2)CC1	TDP1 cell noCPT 11µM, TDP1 cell CPT 23µM
O=[N+]([O-])C1=CC=C2C(=NC3(CCCCC3)N2O)C1=NCCc1ccccc1	TDP1 cell noCPT inconclusive
O=C1c2ccccc2NC(c2ccc([N+](=O)[O-])cc2)N1O (stereo not drawn)	TDP1 cell noCPT 18.4µM, TDP1 cell CPT 20.6µM
CCc1cc(C(=O)NCC(c2cccs2)N2CCOCC2)sc1C (stereo not drawn)	TDP1 cell noCPT 23µM, TDP1 cell CPT inconclusive
COc1cccc(NC(=O)CN(C)C(=O)c2ccc(-c3ccc(Cl)cc3)o2)c1	TDP1 cell noCPT inconclusive, TDP1 cell CPT inconclusive
CC(C)C1C(=O)N(Cc2cn(CCC3OCCCO3)nn2)CCS(=O)(=O)N1Cc1ccc(-c2ccc(Cl)c(Cl)c2)cc1 (stereo not drawn)	IL1B secr inh -80, TDP1 cell noCPT 18µM, HT1080NT lethal 16µM, HT1080 IDH1KD tx inconclusive, TDP1 cell CPT 23µM
COc1cc(-c2nnc(COC(=O)c3nn(CC(C)C)c(=O)c4ccccc34)o2)cc(OC)c1OC	none
CCC(=O)NC(c1ccc([N+](=O)[O-])cc1)c1c(O)ccc2ccccc12 (stereo not drawn)	IL1B secr inh inconclusive, TDP1 cell noCPT inconclusive, HT1080NT lethal inconclusive, HT1080 IDH1KD tx inconclusive, TDP1 cell CPT 20µM
CCC(=O)Nc1cc2c3c(c1)CCN3C(=O)CC2	none
Cc1ccc(C)n1-c1ccc(-c2ccn[nH]2)cc1	IL1B secr inh -70, TDP1 cell noCPT inconclusive, TDP1 cell CPT inconclusive
NS(=O)(=O)c1ccc(N2C(=O)C3CC=CCC3C2=O)cc1 (stereo not drawn)	none
CC1CCCCN1CCCNC(=O)c1cc(Br)c(Br)[nH]1 (stereo not drawn)	none
CC(=O)Nc1cc(C(=O)N2CCCC(C)C2)cc2ncn(CCc3ccccn3)c12 (stereo not drawn)	none (no result: IL1B secr inh, HT1080NT lethal, HT1080 IDH1KD tx)
Cc1ccccc1CS(=O)(=O)c1nnc([C@H](Cc2ccccc2)NC(=O)OC(C)(C)C)o1	IL1B secr inh inconclusive, TDP1 cell noCPT 2.1µM, HT1080NT lethal 5µM, HT1080 IDH1KD tx 1.8µM, TDP1 cell CPT 0.65µM
COC(=O)[C@H](CCSC)NC(=O)NC1CC1	none
CCN(CC(=O)Nc1c(F)cccc1F)C(=O)c1cccc(S(=O)(=O)N2CCc3ccccc3C2)c1	TDP1 cell noCPT inconclusive, TDP1 cell CPT inconclusive
COc1ccc(NC(=O)CSC2=Nc3ccccc3C3=NC(CCC(=O)NCc4ccco4)C(=O)N23)cc1 (stereo not drawn)	TDP1 cell noCPT 12µM, TDP1 cell CPT 12µM (no result: IL1B secr inh, HT1080NT lethal, HT1080 IDH1KD tx)
O=C1C=C(C#Cc2ccc(Oc3ccccc3)cc2)C[C@@H](c2ccc(F)cc2)C1	IL1B secr inh -80, TDP1 cell noCPT 12µM, HT1080NT lethal inconclusive, HT1080 IDH1KD tx inconclusive, TDP1 cell CPT 16µM
O=c1cc(-c2ccccc2O)oc2c(O)c(O)ccc12	TDP1 cell noCPT 30µM, TDP1 cell CPT 24µM (no result: IL1B secr inh, HT1080NT lethal, HT1080 IDH1KD tx)
CN(CCC#N)c1ccc(C=C(C#N)c2cccc(C(F)(F)F)c2)cc1	TDP1 cell noCPT 23.1µM, HT1080NT lethal inconclusive, TDP1 cell CPT 16.4µM

Screening results from PubChem BioAssay.
